# Screen size: about 410,000 compounds; about 490 (0.12%) were called active. About 1% were inconclusive and are not listed. This excerpt belongs to a sample that is enriched for actives. A number with no mark means an inactive call. The call rests on the fitted dose curve; in most records, active means well fitted inhibition curve with a large enough effect; inconclusive means small, poorly fitted or top-dose-only effect; inactive means flat fitted curve, though single readings scatter.
# Target: pyruvate kinase (Trypanosoma brucei) (UniProt Q57TT1)
# Assay: qHTS of Trypanosoma Brucei Inhibitors
# Details: TbPYK enzyme, Kinase-Glo Plus ATP luminescence, 45 min; series mostly up to 76.8 µM; activity, negative = inhibition: at the top concentration
# From the text: Members of the Trypanosomatidae family of parasitic protozoans cause a spectrum of diseases throughout the tropical and subtropical world. Sleeping sickness, caused by two subspecies of Trypanosoma brucei, is endemic to areas of sub-Saharan Africa, while Chagas' disease, a manifestation of Trypanosoma cruzi infection, is prevalent throughout Central and South America. In addition, many species of Leishmania are responsible for a range of cutaneous and visceral diseases, causing ulcers, destructive lesions and kalaazar, a lethal infection of the viscera. These diseases cause severe public health and economic burdens on populations that are often already caught in a tragic cycle of poverty, poor nutrition and disease. Collectively, parasites of the trypanosomatid family infect 30 million people worldwide (~500 million live in endemic areas), and account for ~130K deaths annually. Existing treatments have developed little in the past 50 years, and suffer from toxicity, poor efficacy and resistance; the goal of this project is to develop lead drugs that will be suitable for entry into pre-clinical trials.
# Glycolysis in axenically cultured T. cruzi, representing the intracellular pathogenic stage, is also essential for these parasites. {Engel, 1987} This project aims to discover and optimize selective inhibitors of the glycolytic enzyme pyruvate kinase (PYK) from Trypanosoma brucei, the parasite that causes sleeping sickness. […] Trypanosomatid PYKs show significant differences from their human counterparts including only 47-50% sequence identity and different allosteric and activation properties.{Callens, 1992} To this end, a qHTS was done against the MLSMR to discover inhibitors.
# NIH Molecular Libraries Probe Production Network [MLPCN]
# NIH Chemical Genomics Center [NCGC]
# PI Name: Malcolm Walkinshaw, University of Edinburgh
# 2 uL of TbPYK/substrate buffer (columns 1-3, 5-48) are dispensed into Greiner white solid bottom 1536-well assay plates; column 4 receives only TEA buffer as 0x TbPYK controls. Compounds are then transferred via Kalypsys pin tool equipped with 1536-pin array (10 nL slotted pins, V&P Scientific, San Diego, CA). Following addition of compound, 2 uL of ADP (130 uM final concentration, all columns) is added to initiate the reaction. The plates are then incubated at room temperature for 45 minutes. Kinase-Glo Plus reagent is added (3 uL) and plates incubated for 10 minutes, before being transferred to a ViewLux high-throughput CCD imager (PerkinElmer) wherein single end-point measurements of luminescence are acquired using a clear filter. All reagents are diluted in an assay buffer consisting of 50 mM TEA (pH 7.2), 100 mM KCl, 10 mM MgCl2, 0.05% BSA and 0.01% Tween-20.
# All screening operations will be performed on a fully integrated robotic system (Kalypsys, San Diego, CA) containing one RX-130 and two RX-90 anthropomorphic robotic arms (Staeubli, Duncan, SC). Library plates will be screened starting from the lowest and proceeding to the highest concentration. Vehicle-only plates, with DMSO being pin-transferred to columns 5-48, will be inserted uniformly at the beginning and the end of each library in order to monitor and record any shifts in the background, which can be affected by reagent dispensers or loss in enzyme activity over time. Screening data will be corrected, normalized, and concentration-effect relationships will be derived by using publicly-available curve fitting algorithms developed in-house (http://ncgc.nih.gov/pub/openhts).
# On the % scale 0 is the no-effect control and ±100 the full control effect; potency means the concentration at half of the fitted maximal effect.
Compound,"activity, negative = inhibition",Potency
CNC(=O)NC(=O)CSc1nnc(-c2ccc(F)cc2)n1CC1CCCO1 (stereo not drawn),0.187%,
CCOC(=O)c1c(NC(=O)CSc2cn(CCNC(=O)c3cccc(C(F)(F)F)c3)c3ccccc23)sc2c1CCC2,0.688%,
CC(C)NC(=O)N1CC[C@@]2(CCCN(C(=O)c3cccc(F)c3)C2)C1,5.23%,
CC(C)NC(=O)N1CC[C@@]2(CCCN(C(=O)c3cccn3C)C2)C1,6.56%,
C/C=C/C=N/NC(=O)c1ccncc1,6.94%,
CCC(C)C(N)C1=NC(C(=O)NC(CC(C)C)C(=O)NC(CCC(=O)O)C(=O)NC(C(=O)NCCCCC2NC(=O)C(CC(N)=O)NC(=O)C(CC(=O)O)NC(=O)C(Cc3cnc[nH]3)NC(=O)C(Cc3ccccc3)NC(=O)C(C(C)CC)NC(=O)C(CCCN)NC2=O)C(C)CC)CS1 (stereo not drawn),0%,
O=C(c1csnn1)N1CCC2(CCN(Cc3nccs3)CC2)CC1,0.484%,
c1ccc(Cc2c(-c3ccco3)nc3c4ccccc4ccn23)cc1,-13.3%,
CCCc1c2oc(C(=O)O)cc(=O)c2cc2c(=O)cc(C(=O)O)n(CC)c12,-3.87%,
COC(=O)N1CCC2(CCCN(c3ccncc3)C2)CC1,-0.191%,
CC[N+]1(CCOC(=O)C(O)(c2ccccc2)c2ccccc2)CCCCC1,4.87%,
CO/N=C(\C(=O)N[C@@H]1C(=O)N2C(C(=O)O)=C(Cn3nnc(C)n3)CS[C@H]12)c1csc(N)n1,-4.72%,
CC(=O)O[C@]1(C(C)=O)CC[C@@H]2[C@@H]3C=C(C)C4=CC(=O)CC[C@@]4(C)[C@H]3CC[C@]21C,0% [at 33.2 µM],
O=C(c1csnn1)N1CCC[C@@]2(CCN(Cc3nccs3)C2)C1,-6.04%,
Nc1ccccc1SC(C[N+](=O)[O-])c1ccccc1 (stereo not drawn),,12.6 µM (active)
O=C(/C=C/c1cccc(F)c1)NC1CC1,-11.3%,
O=c1c(-c2cccs2)nc2cnc(Oc3ccccc3)nc2n1-c1ccccc1,6.09%,
S=c1[nH]nc(-c2cc(-c3ccsc3)n[nH]2)n1-c1ccccc1,,2.82 µM (active)
CCOC(=O)c1ccc(NC2=CC(c3ccc(OCC)cc3)N(c3ccc(C(=O)OCC)cc3)C2=O)cc1 (stereo not drawn),1.45%,
CCCCC(=O)OCC(=O)[C@H]1[C@H](C)C[C@@H]2[C@@H]3C[C@@H](F)C4=CC(=O)C=C[C@]4(C)[C@@]3(F)[C@@H](O)C[C@@]21C,-6.95%,
CCOc1ccc(N2C(=O)Nc3ccccc3C2(O)C(=O)NCc2ccco2)cc1 (stereo not drawn),-6.44%,
CC(=O)N1CCC2(CCCN(Cc3ccc(C#N)cc3)C2)CC1,4.17%,
CS(=O)(=O)N1CCC[C@@]2(CCN(c3ccncc3)C2)C1,0.396%,

Compound,"activity, negative = inhibition",Potency
COc1ccc(NC(=O)N2CC3(CCN(C(C)=O)CC3)C2)cc1,-5.45%,
CN1CCC2(CC1)CCN(S(=O)(=O)c1ccccc1)CC2,2.49%,
COC(=O)N1CCC2(CCCN(Cc3ccccc3OC)C2)CC1,-2.64%,
Cc1cc(-c2csc(N)n2)c(C)n1-c1ccccc1,-11.5%,
O=C1NC(=O)N(c2ccccc2)C(=O)/C1=C/c1ccc([N+](=O)[O-])s1,,17.8 µM (active)
N#Cc1cccc(-c2nc3cnc(N4CCNCC4)nc3n(C3CC3)c2=O)c1,-13.9%,
O=c1[nH]c2ccccc2n2c(-c3ccccc3)nnc12,,2.82 µM (active)
O=P1(N(CCCl)CCCl)NC(OO)CCO1 (stereo not drawn),2.01%,
COc1cc(C[C@H]2NCCc3cc(O)c(O)cc32)cc(OC)c1OC,1.09%,
Cc1ccc(C(=O)NCCc2nnc(SCC(=O)Nc3cccc(C(=O)O)c3)n2C)cc1,1.34%,
CCCC(=O)O[C@]1(C(=O)COC(=O)CC)CC[C@@H]2[C@@H]3CCC4=CC(=O)CC[C@]4(C)[C@H]3[C@@H](O)C[C@@]21C,0%,
C[N+](C)(CCOc1ccccc1)Cc1cccs1 (tested in a mixture with another compound),3.32%,
CCNc1ncc2ncc(=O)n(CCc3ccccc3)c2n1,0%,
O=C(c1ncn2c1c(=O)[nH]c1ccccc12)N1CCc2ccccc2C1,-0.741%,
Cn1cccc1C(=O)N1CCC[C@@]2(CCN(Cc3nccs3)C2)C1,-6.25%,
O=C(c1cnccn1)N1CCC[C@@]2(CCN(Cc3ccncc3)C2)C1,-5.03%,
CCOC(=O)Cc1cccc(-c2cc(CCCCCCc3ccc(O[C@H]4O[C@H](COC(C)=O)[C@@H](OC(C)=O)[C@H](OC(C)=O)[C@@H]4OC(C)=O)c(-c4cccc(CC(=O)OCC)c4)c3)ccc2O[C@H]2O[C@H](COC(C)=O)[C@@H](OC(C)=O)[C@H](OC(C)=O)[C@@H]2OC(C)=O)c1,0.402%,
COC(=O)[C@@H]1CC2=CC(=O)CC[C@]2(C)[C@@]23O[C@@H]2C[C@@]2(C)[C@@H](CC[C@@]24CCC(=O)O4)[C@H]13,-7.61%,
CC(=O)N1CCC2(CCCN(c3ncccn3)C2)CC1,4.38%,
Cc1ccc(NC(=O)Cn2sc3ccccc3c2=O)cc1,,7.94 µM (active)
O=c1c(-c2ccc(F)cc2)nc2cnc(N3CCOCC3)nc2n1-c1ccccc1,-2.78%,
O=c1c2ccccc2nc(-c2ccccc2)n1-c1ccccn1,3.13%,
Cc1nc2cnc(N3CCNCC3)nc2n(Cc2ccc(F)cc2)c1=O,-7.19%,

Compound,"activity, negative = inhibition",Potency
CC1(C)NC(=O)N(CC(=O)Nc2ccc(-c3ccccc3)cc2)C1=O,-7.35%,
Cc1c(Cl)cccc1NC(=O)N1CCN(C(=O)c2nsc3ccccc23)CC1,10.2% [at 15.4 µM],
CS(=O)(=O)N1CCC2(CC1)CN(Cc1ccccc1)C2,-1.13%,
O=S(=O)(c1ccccc1)N1CCC2(CC1)CN(Cc1nccs1)C2,-5.48%,
c1csc(CN2CCCC3(CCNCC3)C2)n1,-3.6%,
Cc1ccc(-c2ncc(Cl)cc2-c2ccc(S(C)(=O)=O)cc2)cn1,-10.3%,
COc1ccc(C(=O)N2CCC3(CC2)CCN(c2ccccn2)CC3)cc1,6.06%,
NNc1nnc(NN)c2ccccc12,-2.4%,
CCNC[C@H](O)c1cccc(O)c1,-5.16% [at 33.2 µM],
c1csc(CN2CC3(CCNCC3)C2)n1,2.23%,
CCc1cc(-c2nnc(SCC(=O)NC3CC3)n2C)cs1,-5.99%,
COCCn1c(=O)c(-c2ccc(OC)cc2)nc2cnc(Oc3cccc(Cl)c3)nc21,2.75%,
Cc1ccnc(-n2sc3ccccc3c2=O)n1,,20 µM (active)
O=C(c1cc(C(F)(F)F)cc(C(F)(F)F)c1)N1CCC2(CCCN(Cc3ccncc3)C2)CC1,5.95%,
CO[C@]12CC[C@@]3(C[C@@H]1[C@](C)(O)C(C)(C)C)[C@@H]1Cc4ccc(O)c5c4[C@@]3(CCN1CC1CC1)[C@H]2O5,3.11% [at 157 µM],
O=C(c1csnn1)N1CCC[C@@]2(CCN(c3cccc(-c4ccccc4)c3)C2)C1,0.943%,
C=CCN1CCC23c4c5ccc(O)c4O[C@H]2C(=O)CC[C@@]3(O)C1C5 (stereo partly drawn),-1.68%,
COC(=O)N1CCC[C@@]2(CCN(C(=O)NC(C)C)C2)C1,-9.35%,
CCCCCCCCCCCCCCCCO,-2.03%,
CCOc1ccc(N(Cc2ccccc2)C(=O)c2nc(S(C)(=O)=O)ncc2Cl)cc1,-5.03%,
Clc1ccc(-c2nc3sccn3c2C=NOCc2ccc(Cl)c(Cl)c2)cc1,2.15%,
O=C(c1ccncc1)N1CCC2(CCN(Cc3cc(C(F)(F)F)cc(C(F)(F)F)c3)CC2)CC1,0%,
